Source: PubChem BioAssay (National Center for Advancing Translational Sciences (NCATS))
Rows were chosen to be rich in hits. Some 21% of all compounds tested hit in one or more screens of this group.
HCV inhibitor: inhibitors of hepatitis C virus infection | Huh7.5.1 HCVcc-Cre infection, luciferase reporter, 44 h | Potency, µM (titrated, usually from 41.8 µM), without a hit: top-dose activity change, negative = inhibition, most hits filed as inhibitors | hit rate 3.4% among 340,000; note: potency is the fitted concentration of half-maximal effect; % is set by controls: 0 for no effect and ±100 for the full control effect
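Cells seeded at 1,000/well and cultured 4 h, then compounds added followed by HCVcc-Cre virus (~0.5 moi). After 44 h further culture, luciferase substrate was added, plates held 15 min at room temperature, and luminescence read for 15 sec.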
Shiga inhibitor: blocks Shiga toxin action in Vero cells | Vero cells, Shiga toxin protein synthesis inhibition reporter | inhibition, % at 38.7 µM | hit rate 9.2% among 290,000 | AID 2315; in the data active = inhibition mostly above about 28%, no sharp cut-off; inactive = mostly below about 43%; note: 0% is about no effect
AMA1 RON2 block: inhibitors of Plasmodium falciparum AMA1-RON2 interaction. AlphaScreen AMA1-biotinylated RON2 peptide binding. Potency, µM (series often up to 58.2 µM), inactives show top-dose activity change, negative = inhibition, hits mostly inhibitors. hit rate 0.2% among 360,000. AID 720542;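 note: potency is the fitted concentration of half-maximal effect; 0% = vehicle wells and -100% = peptide control; nearly all actives have a fitted effect of over 45% in size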
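AMA1 (3D7) with his tag at 25 nM final met compounds first, then biotinylated RON2 peptide at 25 nM; detection used donor plus acceptor beads, 10 µg/mL apiece, read by AlphaScreen after 30 min at room temperature.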
Pf growth 48h: P. falciparum growth inhibition at 48 hours (one generation); P. falciparum luciferase growth in erythrocytes, 48 h; Potency, µM (top dose mostly 28.7 µM), inactives show top-dose activity change, negative = inhibition, most hits filed as inhibitors; hit rate 5.9% among 310,000; note: potency is the fitted concentration of half-maximal effect; % is set by controls: 0 for no effect and ±100 for the full control effect
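Growth was read as firefly luciferase luminescence after a 48 h, 37 C, 5% CO2 exposure of compounds to reporter-bearing P. falciparum cultures (0.1% parasitemia, 2% hematocrit final) in Albumax-supplemented RPMI 1640.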
Pf growth 96h: P. falciparum growth inhibition at 96 hours; P. falciparum luciferase reporter growth, 96 h; Potency, µM (highest dose often 28.7 µM), for inactives: at the highest dose activity change, negative = inhibition, most hits filed as inhibitors; hit rate 6.9% among 320,000; note: potency is the fitted concentration of half-maximal effect; % is set by controls: 0 for no effect and ±100 for the full control effect
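Two parasite generations (96 h, 37 C, 5% CO2) of compound exposure in infected erythrocytes (0.05% parasitemia, 2% hematocrit). Luciferase-reporter P. falciparum; decreased luminescence indicates inhibited growth, aimed at apicoplast-acting delayed death.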
Cycloheximide cs: counter-screen for Shiga toxin inhibitors: cycloheximide protein synthesis inhibition; cell reporter, cycloheximide protein synthesis inhibition counterscreen; hit rate 12% among 300,000; AID 2314; max response, %; in the data active = max response mostly above about 13%, no sharp cut-off; inactive = mostly below about 14%; note: read at 38.3 µM for the half of the compounds with a filed dose; 0% is about no effect
* = called active by the depositor; ? = inconclusive; . = no result given; + = active, no number; ! = repeats disagree; [ ] = dose if it differs, or a comment. Unless noted, calls come from the whole dose curve; as a rule, active = well fitted curve in the direction sought with a large enough effect; inconclusive = small, poorly fitted or top-dose-only effect, or another doubt; inactive = no such curve, though single readings can be large; an effect the other way counts as inactive or inconclusive.

SMILES	HCV inhibitor	Shiga inhibitor	AMA1 RON2 block	Pf growth 48h	Pf growth 96h	Cycloheximide cs
COc1ccccc1/C=C/C(=O)N1CCN(S(=O)(=O)c2cc(C)ccc2C)CC1	?	.	0%	15µM*	?	.
Cc1ccccc1NC(=O)C(C)Sc1nnc(-c2ccncc2)n1CC1CCCO1 (stereo not given)	2%	1	13%	?	10%	-3
CCN1CCN(C(=O)CNC(=O)c2nn(-c3ccc(OC)cc3)c(=O)c3ccccc23)CC1	7%	22	8%	27%	1.5µM*	10
CC(=O)c1sc(NC(=O)COc2ccc(Br)cc2)nc1C	-12%	-12	6%	12%	0%	1
COC(=O)c1ccccc1NC(=O)c1cc2sccc2n1C	-16%	6	-4%	-4%	0%	1
CCCCSCCCNC(=O)c1cn(C)c2ccc(S(=O)(=O)N3CCCC3)cc2c1=O	0%	5	-8%	?	10µM*	13
CCN(CC)c1ccc(/C=C(/C#N)c2nc3ccccc3[nH]2)c(OC(C)C)c1	2µM*	119*	32%	?	?	48*
CC1Cc2ccccc2N1Cc1ccc([N+](=O)[O-])cc1 (stereo not given)	-16%	-10	11µM*	?	?	-6
CN(C)CCOC1c2ccccc2CSc2ccccc21 (stereo not given)	-9%	.	-18%	.	.	.
C=CCOc1ccccc1CN1CCC(Oc2ccc(C(=O)N3CCCCC3)cc2)CC1	.	-2	-5%	37%	10µM*	-3
O=S(=O)(c1cnc[nH]1)N1CCN(c2ccc(F)cc2)CC1	16%	-6	6%	16%	43%	-1
COc1ccc(S(=O)(=O)NCCC(=O)N2CCCN(C)CC2)cc1	6%	.	-5%	-3%	?	.
CCOC(=O)[C@]12CCCC=C1N(CCC1=CCCCC1)C(=O)[C@H](CC(=O)NCc1ccccc1)C2	.	.	-14%	.	.	.
CCOC(=O)c1c(NC(=O)Cn2cnc([N+](=O)[O-])n2)sc(C)c1C	-28%	17	-4%	-9%	119%	1
COc1ccc(O[C@H]2C=C[C@@H](c3ccccc3)O[C@@H]2COC(=O)CC/C(C)=N/O[C@@H](C)CN2CCCCc3nc(C)c(C)cc32)cc1	-6%[8.37 µM]	-11	.	5.9µM*	8.3µM*	-4
CC(C)(C)S(=O)N1Cc2cc(C(=O)NCC(F)(F)F)nc(-c3cccc(-c4cccc(F)c4)c3)c2[C@H]1CCO (stereo not given in full)	.	.	-4%	.	.	.
CC(=O)Nc1nc(-c2ccc3ccccc3c2)cs1	-28%	87*	1%	336%	438%	38*
CCOC(=O)CSC(=S)NC(=O)c1ccc(OC)cc1	20%	12	3%	14%	22%	2
COc1ccc(OC)c(S(=O)(=O)Nc2cc3c(cc2N2CCCC2)n(C)c(=O)c(=O)n3C)c1	-8%	-3	-7%	?	-23%	-4
CCCC(=O)NC(=S)NNC(=O)c1ccc([N+](=O)[O-])cc1	-5%	-13	25%	?	3%	-3
CCCCN(C=O)c1c(CC)nc2ccc(C(=O)N3CCN(c4ccccc4)CC3)cn12	.	.	7%	.	.	.
Cc1ccc(C2=NN3C(=O)c4ccccc4C3C2)cc1 (stereo not given)	-12%	57*	-11%	?	8.3µM*	55*
Cc1ccc(Nc2nnc(SCC(=O)NCCN3C(=O)CSC3=O)s2)cc1C	4%	+	5%	5%	?	15*
C#CCOCCOCCOCCNc1nc(N2CCN(C(=O)CCCCCCCCCCNC(=O)Cn3cc(C[C@@H](C)O)nn3)CC2)nc(N2CCN(C(=O)CCCCCCCCCCNC(=O)[C@H](CCCCN)n3cc(C[C@@H](C)CC)nn3)CC2)n1	?	.	-25%	0.33µM*	0.47µM*	.
COc1ccc(C(CC(=O)N2CCN(c3ccccc3)CC2)c2c(OC)cc(OC)c3ccc(=O)oc23)cc1 (stereo not given)	-22%	-3	-13%	7.4µM*	8.3µM*	5
CCOc1ccc(/C=N/NC(=O)Nc2ccccc2)cc1	?	69*	-3%	184%	186%	41*
O=S(=O)(c1ccc2c(c1)nc1n2CCC1)N1CCOCC1	18%	11	0%	-15%	-16%	-6
CCOC(=O)c1cnn(CCOC(=O)Cc2cccs2)c1NC(=O)Cc1cccs1	-1%	10	-2%	69%	9.3µM*	-3
CCCOC(=O)CCn1c(=S)oc2ccccc21	23%	76*	2%	12%	10%	39*
